FMDV Renilla – FMDV antiviral activity by Renilla signal | Potency, µM (top dose mostly 57.5 µM), hits mostly inhibitors | FMDV replicon cells, Renilla luciferase signal | 120,000 tested, 0.32% active; further: nearly all actives have a fitted effect of over 55% in size
FMDV antiviral – FMDV antiviral activity by firefly signal; Potency, µM (series often up to 57.5 µM), most hits filed as inhibitors; 120,000 tested, 0.23% active; AID 1745856; FMDV antiviral cell assay, firefly luciferase signal; further: nearly all actives have a fitted effect of over 60% in size
Large screens that a line does not name were inactive. A selection: hits, their analogues and other compounds. The true share with any hit is near 0.4%. The call rests on the fitted dose curve.

COCC(C)n1c(C)cc(C(=O)CSc2nnc(-c3ccncc3)n2-c2ccccc2)c1C (configuration not stated)	none
O=C(NCc1ccc(-c2nc3ccccc3s2)o1)c1ccc(F)cc1F	none
O=C(NCc1cccc(Cl)c1)c1cc2ccc3cccnc3c2[nH]1	none
CCOC(=O)COc1ccc2c(=O)c(Oc3ccc(C(=O)OC)cc3)c(C(F)(F)F)oc2c1	none
Cc1cccc(Cn2c(NCCCO)nc3c2c(=O)n(C)c(=O)n3C)c1	none
CC(=O)OC1CC(OC2C(O)CC(OC3C(O)CC(OC4CC(O)C5(C)C(CC[C@@H]6[C@@H]5CCC5(C)C(C7=CC(=O)OC7)CCC65O)C4)OC3C)OC2C)OC(C)C1O (some centres not stated)	FMDV Renilla 0.89µM, FMDV antiviral 0.56µM
CCCC1CCC(=NNC(=S)NCc2ccccc2)CC1 (configuration not stated)	none
CNC(=O)c1ccccc1OCc1coc(-c2cccc(F)c2)n1	FMDV Renilla 25µM, FMDV antiviral inconclusive
Cn1c(=O)c2c(nc(NCCO)n2Cc2cccc(C(F)(F)F)c2)n(C)c1=O	FMDV Renilla 10µM, FMDV antiviral inconclusive
CCOP(=O)(OCC)c1nc(-c2ccc(C)cc2)oc1N(C)C	none
Cc1ccc(OC(C)C(=O)Nc2cccc3cccnc23)cc1C (configuration not stated)	none
COc1cc(CN(C(=O)c2ccc(OC(C)C)cc2)c2ccccn2)cc(OC)c1OC	FMDV Renilla 10µM, FMDV antiviral inconclusive
COc1ccccc1NC(=O)c1cc2c(=O)n3ccccc3nc2n1Cc1ccccc1	none
COc1cccc2sc(N3CCN(C(=O)CCS(=O)(=O)c4ccc(F)cc4)CC3)nc12	FMDV Renilla inconclusive, FMDV antiviral 35µM
C[C@H]1O[C@@H](O[C@H]2[C@@H](O)C[C@H](O[C@H]3[C@@H](O)C[C@H](O[C@H]4CC[C@@]5(C)[C@H](CC[C@@H]6[C@@H]5CC[C@]5(C)[C@@H](C7=CC(=O)OC7)CC[C@]65O)C4)O[C@@H]3C)O[C@@H]2C)C[C@H](O)[C@@H]1O	FMDV antiviral inconclusive
Cc1ccc(C)c(NC(=O)COC(=O)c2ccc3ccccc3n2)c1	none
CCOc1ccc2nc(SCC(=O)N3CCN(S(=O)(=O)c4ccccc4)C3C(C)C)[nH]c2c1 (configuration not stated)	FMDV Renilla inconclusive, FMDV antiviral 25µM
Cc1cccc(OCCCn2cnc3c2c(=O)n(C)c(=O)n3C)c1	none
Cc1ccc(NC(=O)CNc2nc(Nc3ccc(C)cc3)nc(Nc3ccc(C)cc3)n2)cc1	none
Cc1nn(-c2ncccn2)c2c1C(c1ccc(OCC(N)=O)cc1)CC(=O)N2 (configuration not stated)	none
COc1ccc(N(Cc2cc(CN3CCOCC3)cs2)S(=O)(=O)c2cc(C)cc(C)c2)cc1	FMDV antiviral 25µM
CCCCOc1ccc(C(=O)C(CCC(CNC(C)(C)C)C(=O)c2ccc(OCCCC)cc2)CNC(C)(C)C)cc1 (configuration not stated)	FMDV Renilla 28µM, FMDV antiviral inconclusive
COc1ccccc1OCCn1cc(C(C)=O)c2ccccc21	FMDV Renilla 16µM, FMDV antiviral inconclusive
Cc1onc(-c2ccccc2Cl)c1C(=O)Oc1ccccc1F	none
CC1=C(C(=O)Nc2ccccc2C)C(c2ccc(C(F)(F)F)cc2)n2ncnc2N1 (configuration not stated)	none
Cc1ccc(-c2nc3ccccc3nc2-c2ccc(C)cc2)cc1	none
Brc1ccc(-c2csc3ncnc(Sc4nnc(C5CC5)o4)c23)cc1	FMDV Renilla inconclusive, FMDV antiviral 25µM
COc1ccc(CCn2c(SCC(N)=O)nc3c2c(=O)n(C)c(=O)n3C)cc1	none
CSC1=N/C(=C\c2ccc(-c3cccc(Cl)c3)o2)C(=O)S1	none
COc1ccc2c(C)c(CC(=O)Nc3ccc(Cn4cncn4)cc3)c(=O)oc2c1OC	none
Cn1c(=O)[nH]c(=O)c2c1nc(N1CCN(Cc3cccc(Cl)c3)CC1)n2CCCc1ccccc1	none
Cc1ccc(OCn2ccc(C(=O)NCc3c(C)nn(C)c3C)n2)c(C)c1	FMDV Renilla 10µM, FMDV antiviral 13µM
N#C/C(=C\c1cccc(OC(=O)c2ccccc2Cl)c1)C(=O)Nc1cccc(C(F)(F)F)c1	none
N#Cc1cc(N)cc(I)c1	none
CCCn1c(CN(C)Cc2ccccc2)nc2c1c(=O)n(C)c(=O)n2C	FMDV Renilla inconclusive, FMDV antiviral 35µM
COc1ccc(NC(=O)C(C)Oc2cc(C)cc(C)c2)c2cccnc12 (configuration not stated)	FMDV Renilla 28µM, FMDV antiviral inconclusive
CCc1ccccc1Nc1nc(-c2c(C)nc3sccn23)cs1	FMDV Renilla inconclusive
CC(C)Cn1nc(C(=O)Nc2nc3c(s2)CN(Cc2ccccc2)CC3)c2ccccc2c1=O	none
CC(C)N(Cc1ccccc1)C(=O)c1cc2ccc3cccnc3c2[nH]1	FMDV Renilla 8.9µM, FMDV antiviral 25µM
CCCn1c(SCc2cc(=O)oc3c(C)c(C)ccc23)n[nH]c1=O	none
N#Cc1c(N2CCN(C(=O)C(=O)N3CCCC3)CC2)nc(-c2ccco2)c2c1CCCC2	none
CCCCS(=O)(=O)c1oc(-c2ccc(F)cc2)nc1S(=O)(=O)c1ccccc1	FMDV antiviral 28µM
CNc1c(NC(=O)c2ccccc2Cl)c(=O)oc2ccccc12	none
CCCC(=O)Nc1nnc(SCc2cc(=O)c3ccc(C)cc3[nH]2)s1	FMDV Renilla 2µM, FMDV antiviral 2.5µM
Cn1c(=O)c2c(nc(NCc3ccccc3)n2Cc2ccccc2)n(C)c1=O	none
FC(F)Oc1cccc(-c2ccnc(=S)[nH]2)c1	none
COc1ccc(Cn2c(CCC(=O)Nc3ccc(C)cc3C)nc3cccnc32)cc1	none
CCc1c(C)sc2c1CCN(C(=O)Nc1ccc(F)c(Cl)c1)C2c1ccc(F)cc1 (configuration not stated)	FMDV Renilla inconclusive, FMDV antiviral 35µM
OC1(c2ccc(Cl)c(C(F)(F)F)c2)CCN(CCCC(c2ccc(F)cc2)c2ccc(F)cc2)CC1	FMDV Renilla 22µM
Cc1cc(N(C)C)nc(Nc2ccc(NC(=O)Nc3ccc(F)cc3)cc2)n1	none
O=C(/C=C/c1ccc(Cl)cc1)c1ccccc1O	none
Brc1ccc(CN2CCc3nc(N4CCN(c5ncccn5)CC4)ncc3C2)cc1	FMDV Renilla inconclusive
CC(C)n1ncc2cc(NC(=O)c3cc(S(=O)(=O)N4CCCCC4)ccc3N3CCCC3)cnc21	none
COc1cn(-c2ccccc2)nc1C(=O)OC(C)C(=O)NC1CCCC1 (configuration not stated)	none
COc1ccc(/C=C/c2nc(C#N)c(N3CCN(C(C)=O)CC3)o2)cc1	none
CN(Cc1cccs1)C(=O)CCl	FMDV Renilla 28µM, FMDV antiviral inconclusive
COC(=O)C1(NC(=O)COc2ccc(Cl)cc2Cl)CCCCC1	FMDV Renilla 8.9µM, FMDV antiviral 8.9µM
CCC(C(=O)Nc1sc2c(c1C#N)CCCC2)n1cnc2c1c(=O)n(C)c(=O)n2C (configuration not stated)	none
Cc1ccc(C)c(NC(=O)CN2CCN(Cc3ccco3)CC2)c1	none
OC(CC#CCN1CCN(CC#CCC(O)(c2ccccc2)c2ccccc2)CC1)(c1ccccc1)c1ccccc1	none
N#Cc1ccc(NCCNC(=O)Nc2ccccc2)nc1	none
Fc1cccc(-c2nc(COc3ccccc3F)co2)c1	none
CCCCNC(=O)c1cc2n(n1)CCCN(Cc1ccc(C)cc1)C2=O	none
COC(=O)c1cccc(CNc2ccc3c4c(cccc24)CC3)c1	none
COP(=O)(OC)c1nc(-c2ccc(Cl)cc2)oc1NCc1cccnc1	none

Screens as filed in PubChem BioAssay.
